According to PubChem BioAssay AID1007 (NMMLSC, 2008):
Hit rate of the full screen: of about 190,000 compounds, about 80 (0.04%) were called active. These entries were drawn from the full list. A number with no mark means an inactive call. Rule as the data show it: active = inhibition above about 40%.

Molecular target: Bcl-2-like protein 1 (Homo sapiens) (UniProt Q07817)
Test: Bcl-XL/Bim peptide interaction blockers – biochemical, multiplexed, bead flow cytometry, human Bcl-XL, primary screen (AID 1007)
Settings: Bim peptide-Bcl-XL binding, fluorescence, at 10 µM, active compounds read high

Sequence of Bcl-2-like protein 1 (Homo sapiens) (Q07817 whole entry, looked up): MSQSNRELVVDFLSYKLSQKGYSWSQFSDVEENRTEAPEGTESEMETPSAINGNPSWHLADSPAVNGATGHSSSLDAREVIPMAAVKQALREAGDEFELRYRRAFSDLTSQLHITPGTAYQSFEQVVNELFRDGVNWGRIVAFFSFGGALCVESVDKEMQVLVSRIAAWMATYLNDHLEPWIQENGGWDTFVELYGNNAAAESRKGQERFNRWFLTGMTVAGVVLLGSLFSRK

Structure (SMILES)	inhibition [%]
COc1ccc(-c2[nH]ncc2CN(C)Cc2cccnc2)c(F)c1	0
Cc1ccc2c(c1)C1CN(C)CCC1N2S(=O)(=O)c1ccc(Oc2ccc([N+](=O)[O-])cc2)cc1 (stereo not drawn)	-1
CS(=O)(=O)N(CC(=O)N/N=C/c1ccccn1)c1ccc(Oc2ccccc2)cc1	-4
CCOCCCNC(=O)C(=O)NCCCOCC	-11
O=C(COC(=O)Cc1ccc(F)cc1)Nc1cc(S(=O)(=O)N2CCOCC2)ccc1N1CCCC1	-11
Cc1nc(N2CCC(C)CC2)c2c(C)c(C(=O)Nc3cc(F)ccc3C)sc2n1	-5
Cc1ccc(C)c(CSc2nc(-c3ccco3)nc3c2c(=O)n(C)c(=O)n3C)c1	-2
CCN(CC)CCn1c(/N=C/c2cc(Br)ccc2O)nc2ccccc21	-11
O=[N+]([O-])c1ccccc1Nc1ccc(O)cc1	-5
Cc1c(C(=O)O)nnn1-c1nonc1N	0
CN1CCN(C(CNS(=O)(=O)c2cccs2)c2cccnc2)CC1 (stereo not drawn)	0
O=C(Cc1cccs1)N/N=C/c1ccc(OCc2ccccc2)cc1	-4
O=C(Nc1ccc2oc(-c3ccccc3F)nc2c1)c1ccco1	0
O=c1c(Cl)c(NCc2ccc(F)cc2Cl)cnn1C12CC3CC(CC(C3)C1)C2	-8
COC(=O)c1ccc(OCC(O)CN(CCO)CC(O)Cn2ccc3ccccc32)cc1 (stereo not drawn)	-8
CCc1ccc(-c2cc(C(=O)NN3CCN(C)CC3)c3ccccc3n2)cc1	-6
COc1ccc(CCc2nnc(CCC(=O)NCc3cnn(-c4ccccc4C)c3)o2)cc1	0
Cc1ccc(NC(=O)Cn2cccc2C2=NC(c3ccccc3)CO2)c(C)c1 (stereo not drawn)	-2
CC(Sc1nc2c([nH]c3ccccc32)c(=O)n1C)c1ccccc1 (stereo not drawn)	-6
O=C(Nc1ccccc1C(=O)N1CCOCC1)c1ccc(Cl)cc1	0
Cc1nnc(SCC2=C(C(=O)O)N3C(=O)C(NC(=O)Cn4nc(C)c(Cl)c4C)C3SC2)s1 (stereo not drawn)	-6
O=C(NC(CC(=O)N1CCN(c2ccccc2)CC1)c1ccccc1)c1ccccc1Cl (stereo not drawn)	-6
COc1ccc(NC(=O)COc2ccc(C(=O)OCC(=O)N(C)C3CCS(=O)(=O)C3)cc2OC)cc1 (stereo not drawn)	-2
Cn1c(CCC(=O)Nc2ccccc2F)nnc1SCC(=O)Nc1ccccc1Cl	-5

Structure (SMILES)	inhibition [%]
COc1ccc(NC(=O)CC2C(=O)OCC3CCCCN32)cc1Cl (stereo not drawn)	-4
O=[N+]([O-])c1cccc(S(=O)(=O)N2CCCCCC2)c1	-7
CCN1CCC2(CC1)N=C(c1ccc(F)cc1)C(=S)N2C(=O)c1ccc(C)cc1	-10
Cc1ccc2c(=O)oc(N(C)C)nc2c1	1
Cc1cc(C)c(C(N)=O)c(Cl)n1	-2
CCOC(=O)c1ccc(NC(=O)C2CC(=O)Nc3nc4ccccc4n32)cc1 (stereo not drawn)	2
CCn1c(N)c(Br)c(=O)[nH]c1=O	-2
C#Cc1ccc([C@@H]2C=C(C(=O)O)O[C@H](OCCCCO)C2)cc1	-4
CCN(CC)CC1(O)CCN(C(=O)c2ccc(Cl)c(Cl)c2)CC1	0
CCC(CC)c1nnc(NC(=O)/C=C/c2ccco2)s1	-8
O=C(NCc1ccco1)C(=O)c1cn(CC(=O)N2CCCCCC2)c2ccccc12	-2
COc1ccc(CNC(=O)CCCn2nc(C)c([N+](=O)[O-])c2C)cc1	-4
O=C(N1CCCC1)C12CC3CC(C1)CC(C(=O)N1CCCC1)(C3)C2	-4
Cc1ccccc1CN(c1ccc(C(=O)NCC2CCCO2)cc1)S(C)(=O)=O (stereo not drawn)	-6
O=C(c1cccc(F)c1)N1CCN(c2ccc([N+](=O)[O-])c3cccnc23)CC1	-4
COc1cccc(C(=O)N2CCCC(CCC(=O)NCc3ccc(F)c(F)c3)C2)c1 (stereo not drawn)	-1
CCOC(=O)CCCNC(=O)COC(=O)c1cc(Br)c(Br)s1	2
Cc1ccccc1-c1n[nH]c(=S)n1/N=C/c1ccc(-c2ccccc2Br)o1	-1
CC1CCCC(C)N1/N=C/c1ccccc1OC(F)F (stereo not drawn)	2
O=C1NC(c2ccccc2)CCC1(Cl)Cl (stereo not drawn)	-5
O=C(O)CC(SCC(=O)Nc1ccc(Br)cc1)C(=O)O (stereo not drawn)	-2
COc1cc(Cl)c(C)cc1NC(=O)COC(=O)c1cc(SC)ccc1Cl	-6
COC(=O)c1ccccc1SC1CC(=O)N(c2cccc(C)c2)C1=O (stereo not drawn)	-2
Cc1ccc(NC(=O)Nc2nnc(-c3ccncc3)s2)cc1	-2
